Experimental data reported in PubChem BioAssay (NCI).
Compounds without any hit were thinned out: in the full panel of roughly 83,000, 20% have a hit.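 Cells were grown in 96-well plates and exposed to the test compound at a single concentration for 48 hours; results are reported as percent growth, with values below 10 considered active.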 Active and inactive are the calls of the source.

How the values were obtained:
Assay in all cases: NCI-60 one-dose screen, 48 h (100 = growth as untreated, 0 = no growth, -100 = all killed)
SK-MEL-2 melanoma = details: 10 µM unless noted
EKVX NSCLC = details: 10 µM
UO-31 renal = details: 10 µM unless noted
TK-10 renal = details: 10 µM unless noted
ACHN renal = details: 10 µM unless noted
CAKI-1 renal = details: 10 µM unless noted
A498 renal = details: 10 µM unless noted
CCRF-CEM leukemia = details: 10 µM
MOLT-4 leukemia = details: 10 µM unless noted
SN12C renal = details: 10 µM unless noted

Measured: growth

CC(=O)Nc1nc(C)c(C(=O)NN)s1
inactive: SK-MEL-2 melanoma 24.7% | EKVX NSCLC 143% | UO-31 renal 86.1% | TK-10 renal 203% | ACHN renal 93.6% | CAKI-1 renal 125% | A498 renal 106% | CCRF-CEM leukemia 94.9% | MOLT-4 leukemia 111%

CC([C@H]1CC=C2C3CCC4=C[C@@H](N(C)C)CC[C@]4(C)C3CC[C@@]21C)N(C)C (some centres not stated)
inactive: SK-MEL-2 melanoma 90.8% | SN12C renal 21.5% | TK-10 renal 95.5% | ACHN renal 48.1% | A498 renal 96.4% | CCRF-CEM leukemia 43.4% | MOLT-4 leukemia 73.5%
active: EKVX NSCLC -38.8% | CAKI-1 renal -48.8%

COc1ccc(-c2cc(C#N)c(NNC(C)=O)[nH]2)cc1
active: CCRF-CEM leukemia -0.558%
inactive: SK-MEL-2 melanoma 102% | EKVX NSCLC 112% | UO-31 renal 96.2% | TK-10 renal 95.7% | ACHN renal 103% | CAKI-1 renal 107% | A498 renal 123% | MOLT-4 leukemia 46%

O=C(Nc1ccccc1)Nc1ccc(Nc2ncnc3sc4c(c23)CCCC4)cc1
inactive: SK-MEL-2 melanoma 114% | EKVX NSCLC 102% | UO-31 renal 71.6% | TK-10 renal 124% | ACHN renal 101% | CAKI-1 renal 100% | A498 renal 83.4% | CCRF-CEM leukemia 92.4% | MOLT-4 leukemia 89.5%

CCOC(=O)c1c(C)oc2ncnc(Nc3ccc(C(=O)NCCc4ccccc4)cc3)c12
inactive: SK-MEL-2 melanoma 82.5% | EKVX NSCLC 90.4% | UO-31 renal 97.4% | TK-10 renal 102% | ACHN renal 88.7% | CAKI-1 renal 92.6% | A498 renal 77.6% | CCRF-CEM leukemia 81% | MOLT-4 leukemia 105%

Cn1c2c(cc(S(=O)(=O)c3ccccc3)c1=O)CCc1c-2cnn1-c1ccc(Cl)cc1
active: SK-MEL-2 melanoma -9.09% | EKVX NSCLC 5.95% | UO-31 renal -14.2% | ACHN renal 6.4% | A498 renal -14.5%
inactive: TK-10 renal 34.6% | CCRF-CEM leukemia 98.2% | MOLT-4 leukemia 57.5%

NNC(=O)CNc1ccc2ccccc2c1
inactive: SK-MEL-2 melanoma 98.7% | EKVX NSCLC 105% | UO-31 renal 70.9% | TK-10 renal 119% | ACHN renal 101% | CAKI-1 renal 106% | A498 renal 107% | CCRF-CEM leukemia 101% | MOLT-4 leukemia 83.6%

O=C(N/N=C\c1ccc(Cl)cc1)C(=O)N/N=C\c1ccc(Cl)cc1
inactive: SK-MEL-2 melanoma 98.4% | EKVX NSCLC 102% | SN12C renal 90.8% | UO-31 renal 78.3% | TK-10 renal 105% | A498 renal 101% | CCRF-CEM leukemia 90.7% | MOLT-4 leukemia 98.1%

O=C1CSC(c2ccccc2Cl)N1c1nnc(-c2ccncc2)o1 (configuration not stated)
inactive: SK-MEL-2 melanoma 101% | EKVX NSCLC 93.2% | SN12C renal 98.3% | UO-31 renal 90.8% | ACHN renal 94.3% | CAKI-1 renal 107% | A498 renal 72.4% | CCRF-CEM leukemia 102% | MOLT-4 leukemia 94.3%

CCCNC(=O)Oc1ccc(/C(=C(/C)Cc2ccc(OC)cc2)c2ccc(OCCN3CCCC3)cc2)cc1
inactive: SK-MEL-2 melanoma 98.8% | EKVX NSCLC 70.1% | SN12C renal 71.3% | UO-31 renal 50.3% | TK-10 renal 83.4% | CCRF-CEM leukemia 50.7% | MOLT-4 leukemia 52.8%

O=C(/C(Br)=C/c1ccccc1)c1ccccc1
inactive: SK-MEL-2 melanoma 15.2% | EKVX NSCLC 109%
active: UO-31 renal -62.5% | TK-10 renal 3.38% | ACHN renal -71.3% | CAKI-1 renal -28.4% | MOLT-4 leukemia -25.2%

COC(c1ccccc1)C(Br)C(=O)c1ccccc1 (configuration not stated)
inactive: SK-MEL-2 melanoma 95.7% | EKVX NSCLC 103% | UO-31 renal 75.8% | TK-10 renal 91.5% | ACHN renal 94.6% | CAKI-1 renal 85% | A498 renal 98.6% | CCRF-CEM leukemia 69.9% | MOLT-4 leukemia 98%

COc1ccc(-c2nc(SCC(C)C)nc(Nc3ccc([N+](=O)[O-])cc3)c2C#N)cc1
inactive: SK-MEL-2 melanoma 105% | EKVX NSCLC 98.5% | UO-31 renal 79.7% | TK-10 renal 73% | ACHN renal 41.7% | A498 renal 89.8% | CCRF-CEM leukemia 78.1% | MOLT-4 leukemia 92.2%

Cc1ccc([C@@H]2C[C@H](O)Cc3ccccc3N2)s1
inactive: SK-MEL-2 melanoma 141% | EKVX NSCLC 97.6% | UO-31 renal 94.5% | TK-10 renal 119% | ACHN renal 104% | CAKI-1 renal 94.8% | CCRF-CEM leukemia 105% | MOLT-4 leukemia 95.7%

C=CC1CN2CCC1CC2C(O)c1ccnc2ccc(OC)cc12 (configuration not stated)
active: SK-MEL-2 melanoma 2.09%
inactive: EKVX NSCLC 102% | UO-31 renal 60.2% | TK-10 renal 108% | ACHN renal 97.9% | CAKI-1 renal 103% | A498 renal 108% | CCRF-CEM leukemia 106% | MOLT-4 leukemia 106%
